Source: PubChem
The list is a sample of the results.
aSyn UTR act: Activators via SNCA 5'UTR binding, MLPCN; AID 1814, 2009; actives 7.1% (n = 300,000); activity score, % (tested at 7.5 µM), hits read low; alpha-synuclein 5'UTR reporter, activators screen; in the data active = activity score below about -60%
* hit, by the source's call.

SMILES	aSyn UTR act
COc1ccc(C([O-])=Nc2ccc[n+](-c3nc4ccccc4nc3NS(=O)(=O)c3ccccc3)c2)cc1	84
COc1cccc(-c2nc(-c3ccc(NC(=O)c4cccnc4)cc3)no2)c1	-106*
Fc1cccc2sc(Nc3nnc(-c4ccco4)o3)nc12	-109*
CCOc1ccc(/C=C2\SC(=S)N(CCC(=O)O)C2=O)cc1	115
COc1ccccc1/C=C/C=N/NC(=O)c1cnccn1	-69*
Cc1cccc(/C=C2\Oc3cc(OS(C)(=O)=O)ccc3C2=O)c1	-64*
O=c1cc(-c2cccs2)oc2ccc(Cl)cc12	-178*
CC(C)(C)c1ccc(C(=O)Nc2ccccc2Cl)cc1	-88*
CC(=O)OCC(=O)Nc1ccc(N=Nc2ccccc2)cc1	-143*
O=C(Nc1cccc(F)c1)c1ccc2c(c1)OCO2	-149*
COCCOC(=O)c1[nH]c2c(c1C)C(=O)CC(c1ccccc1)C2 (stereo not given)	78
CN(C)/C=C1\SC(=S)N(c2ccc(Br)cc2)C1=O	-100*
COc1ccc(NC(=O)c2ccc3snnc3c2)cc1	-107*
COc1ccccc1C1C=C(c2ccccc2)Nc2nnnn21 (stereo not given)	-84*
COc1ccc2nc(Nc3ccc4c(c3)OCO4)sc2c1	-160*
CCOC(=O)Nc1nnc(-c2ccc(OC)cc2)s1	-65*
COc1ccc(-c2csc(N=C(N)N)n2)cc1	-141*
O=C(NCc1nc2ccccc2[nH]1)c1cccs1	-64*
COc1cc(C)nc(N2CCCC(C(=O)NC3CCC(C)CC3)C2)n1 (stereo not given)	-146*
N#CCCCC#Cc1ccc2c(c1)COc1c3ccccc3nn1-2	77
Cc1[nH]n(-c2cccc(Cl)c2)c(=O)c1C=NCC(C)C	-168*
C=CCSC1=NNC(c2ccc(C(C)(C)C)cc2)=NN1	-89*
CCOc1ccc(-c2cc(CCCC(=O)NCCCOC)no2)cc1	87
O=C(Nc1ccc(Br)cc1)C1OCCc2ccccc21 (stereo not given)	-84*
CC(C)c1ccc2oc(-c3ccc(NC(=O)c4ncn[nH]4)cc3)nc2c1	-80*
SMILES	aSyn UTR act
O=[N+]([O-])/C=C/c1cn(Cc2ccc(Cl)cc2)c2ccccc12	65
CCOc1ccc(NC(=O)c2cccc3c2C(=O)N(Cc2cccnc2)C3)cc1	-111*
Cc1ccc(NC(=O)c2cc3cc(OC(F)(F)F)ccc3[nH]2)cc1	-77*
Cc1ccc(C(=O)Nc2cccc(-c3ccc(N4CCOCC4)nn3)c2)cc1[N+](=O)[O-]	-76*
CCN1CCN(c2cc(C)c3cc(NC(=O)c4cccc(OC)c4)ccc3n2)CC1	-124*
Clc1cccc(Cl)c1/C=C/c1ccn[nH]1	-232*
CS(=O)(=O)N(CC(=O)Nc1ccccc1C(=O)NCCc1ccccc1)c1ccc2c(c1)OCCO2	-153*
COC(=O)C1CCN(C(=O)/C=C/c2ccccc2)CC1	-135*
COC(=O)c1cnc(Oc2ccc(NC(=O)NC(=O)c3c(OC)cccc3OC)cc2)cc1C(F)(F)F	74
Cc1ccnc(NC(=O)c2cnc(Cl)c(Cl)c2)c1	-62*
CCC(=O)Nc1ccc(-c2ccc(N3CCC(C)CC3)nn2)cc1	-96*
COc1cc(Br)cc(/C=N/NC(=O)Cc2ccc(C(F)(F)F)cc2[N+](=O)[O-])c1O	68
Cc1ccc2nc(-c3ccsc3)c(NC3CCCC3)n2c1	-64*
O=C(Nc1cnc2ccccc2c1)C1COc2ccccc2O1 (stereo not given)	-167*
Cc1nnc(SCc2ccc(F)cc2)s1	-69*
COc1ccccc1-c1cnn2c(NCc3ccccc3)cc(C)nc12	-75*
CNC(=O)c1c(NC(=O)c2cccc(C)c2)sc2c1CCC2	-213*
O=S(=O)(c1ccc(Nc2ccc(-c3ccc4c(c3)OCCO4)nn2)cc1)N1CCCC1	-121*
COc1cccc(C(=O)Nc2ccc(C)cc2)c1	-127*
O=c1oc2c(-c3cccc(F)c3)cc(O)cc2s1	-79*
O=C(OCC(=O)c1c[nH]c2ccccc12)C1=COCCO1	-143*
Cc1cnc(NC(=O)C2COc3ccccc3O2)s1 (stereo not given)	71
O=C(Nc1ccc(Cl)cc1)Nc1ccccc1CC[N+](=O)[O-]	-97*
O=C(COc1ccc2ccccc2c1Br)Nc1ccncc1	-84*
O=C(CCN1CCN(c2ccccc2)CC1)N/N=C/c1ccccc1O	71
SMILES	aSyn UTR act
CC(=O)c1ccc(NC(=O)COc2ccccc2C(=O)Nc2ccccc2)cc1	-78*
COc1ccc(-c2nc(C#N)c(NC(C)C)o2)cc1	-68*
Cc1cc([N+](=O)[O-])ccc1NC(=O)/C=C/c1cccs1	-158*
Cc1cccc2c1OCC/C2=N\NC(=O)COc1ccccc1Cl	-79*
Cc1ccc(C(=O)Nc2ccc3c(c2)nc(CCNC(=O)c2ccco2)n3C)cc1	-104*
Cc1ccc(NCC(=O)c2ccc([N+](=O)[O-])cc2)cc1	-115*
O=C(Nc1ccc(F)cc1Cl)c1ccc2c(=O)n3c(nc2c1)CCC3	-109*
